# Counter-ions that a name gives are not always drawn. Screen size: about 5,300 compounds; about 130 (2.5%) showed an effect of 50% or more. Only a selection was taken, and strong results are over-represented in it overall. Square brackets hold non-standard residues; d marks the D form. Peptide text beside a SMILES is read from it. dTrp(2-Me) = Cc1[nH]c2ccccc2c1C[C@@H](N)C(=O)O
# System: M. mycetomatis strain mm55
# Details: primary screen, metabolic activity vs growth control; 96 h, 2 µM; inhibitor
row,Structure (SMILES),% viability [%]
1,"O=C1CN(/N=C/c2ccc(-c3ccc([N+](=O)[O-])cc3)o2)C(O)=N1 [ONC0003073, dantrolene]",104.9
2,"C[C@]12C=CC(=O)C=C1CCC1C2[C@@H](O)C[C@@]2(C)C1CC[C@]2(O)C(=O)COC(=O)CCC(=O)O (stereo partly shown) [ONC0004028, prednisolone hemisuccinate]",62.59
3,"CC[C@@H]1C(=O)N(C)c2cnc(Nc3ccc(C(=O)NC4CCN(C)CC4)cc3OC)nc2N1C1CCCC1 [ONC0004589, bi 2536]",63.71
4,"Cc1cccc(NC(=O)N[C@@H]2N=C(c3ccccc3)c3ccccc3N(CC(=O)c3ccccc3C)C2=O)c1 [ONC0005568, ym022]",88.21
5,"C#C[C@]1(O)CCC2C3CCC4=C(CCC(=O)C4)C3CC[C@@]21C (stereo partly shown) [ONC0000393, norethynodrel]",78.62
6,"c1ccc(-c2ccc(CNc3nc(-c4ccccn4)nnc3-c3ccccc3)cc2)cc1 [ONC0001674, ml228]",2.835
7,"CC(C)C(=O)SCCCCC[C@H](NC(=O)OC(C)(C)C)C(=O)NC12CC3CC(CC(C3)C1)C2 [ONC0002528, tcshdac620b]",72.9
8,"CC(=O)OCC1=C(C(=O)O)N2C(=O)[C@@H](N)[C@H]2SC1 [ONC0004514, 7aminocephalosporanic acid]",52.68
9,"CCC(=O)O[C@@H]1CC(=O)O[C@H](C)C/C=C/C=C/[C@H](OC(C)=O)[C@H](C)C[C@H](CC=O)[C@H](O[C@@H]2O[C@H](C)[C@@H](O[C@H]3C[C@@](C)(OC(C)=O)[C@@H](OC(=O)CC)[C@H](C)O3)[C@H](N(C)C)[C@H]2O)[C@H]1OC [ONC0000277, midecamycin acetate]",81.75
10,"O=c1[nH]cnc2c([C@@H]3N[C@H](CO)[C@@H](O)[C@H]3O)c[nH]c12 [ONC0001813, forodesine hydrochloride]",95.12
11,"CO[C@H]1CC[C@H](N(c2cc(C3=CCCCC3)sc2C(=O)O)C(=O)[C@H]2CC[C@H](C)CC2)CC1 [ONC0000943, vch916]",78.62
12,"COc1cccc2c1C(=O)c1c(O)c3c(c(O)c1C2=O)C[C@@](O)(C(C)=O)C[C@@H]3O[C@H]1C[C@H](N)[C@H](O)[C@H](C)O1 [ONC0001686, daunorubicin]",72.25
13,"C[C@@]1(O)[C@H](O)[C@@H](CO)O[C@H]1n1cnc2c(=O)[nH]c(N)nc21 [ONC0005603, 2cmethylguanosine]",96.86
14,C=C(c1ccccc1OCc1cccc(Cl)c1)n1ccnc1 [Cloconazole HCl],3.259
15,"CC1=C(C(=O)O)N2C(=O)[C@@H](NC(=O)[C@H](N)C3=CCC=CC3)C2SC1 (stereo partly drawn) [ONC0000708, cephradine]",86.49
16,"O=C(Nc1cc(C(F)(F)F)cc(C(F)(F)F)c1)c1cnc(Cl)nc1C(F)(F)F [ONC0001396, sp100030]",126.3
17,"Cc1[nH]c2ccccc2c1C[C@@H](NC(=O)[C@@H](N)Cc1cnc[nH]1)C(=O)N[C@@H](C)C(=O)N[C@@H](Cc1c[nH]c2ccccc12)C(=O)N[C@H](Cc1ccccc1)C(=O)N[C@@H](CCCCN)C(N)=O [ONC0005614, examorelin] (H-H[dTrp(2-Me)]AW[dF]K-NH2)",66.44
18,"COCCn1c2c([n+](Cc3cnccn3)c1C)C(=O)c1ccccc1C2=O [ONC0001046, ym155]",83.36
19,"c1ccc2sc(N3CCN(Cc4ccc5c(c4)OCO5)CC3)nc2c1 [ONC0000161, 214piperonylpiperazinylbenzothiazole]",77.89
20,"Cc1cc(O)c2c(c1)C(=O)c1cc(O)cc(O)c1C2=O [ONC0004997, emodin]",57.84
21,"CN(C)c1ccc(C(=C2C=CC(=[N+](C)C)C=C2)c2ccc(N(C)C)cc2)cc1 [ONC0000415, gentian violet]",35.99
22,"[H]/N=C(\N/C(=N/[H])NCCCCCCNC(=N)NC(=N)Nc1ccc(Cl)cc1)Nc1ccc(Cl)cc1 [ONC0000326, chlorhexidine dihydrochloride]",77.24
23,"COc1ccc(/C=C/C(=O)O)cc1 [ONC0003824, trans4methoxycinnamicacid]",65.15
24,"Oc1cc2c(cc1O)C(Cc1cccc3ccccc13)NCC2 (stereo not shown) [ONC0001928, ys49]",88.3
25,"O=C(Nc1cc(C(F)(F)F)cc(C(F)(F)F)c1)c1cc(Cl)ccc1O [IKK2 inhibitor V (IMD-0354), IMD-0354]",2.589

# Source: article PMC12670160, “A drug-repurposing screen of FDA- and EMA-approved drugs identifies two NF-κB inhibitors active against eumycetoma” (Journal of Antimicrobial Chemotherapy, 2025)
